Laboratory results: PubChem BioAssay (NCI)
The panel holds about 83,000 compounds, 20% with a hit somewhere; the sample as a whole holds those more often.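 The test compound was applied at a single concentration to cells in 96-well plates for 48 hours, and percent growth was recorded.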 Unmarked numbers belong to inactive results. Activity calls are given as the source filed them. How the source made its calls: active means growth percent below 10; inactive means the rest.

Columns and labels:
Assay in all cases: NCI-60 one-dose screen, 48 h (100 = growth as untreated, 0 = no growth, -100 = all killed)
Settings in all cases: 10 µM unless noted
T-47D breast = tested on: T-47D breast
BT-549 breast = tested on: BT-549 breast
MDA-MB-435 melanoma = tested on: MDA-MB-435 melanoma
SW-620 colon = tested on: SW-620 colon
MCF7 breast = tested on: MCF7 breast
HCT-116 colon = tested on: HCT-116 colon
HCC-2998 colon = tested on: HCC-2998 colon
KM12 colon = tested on: KM12 colon

| Structure (SMILES) | growth (T-47D breast) | growth (BT-549 breast) | growth (MDA-MB-435 melanoma) | growth (SW-620 colon) | growth (MCF7 breast) | growth (HCT-116 colon) | growth (HCC-2998 colon) | growth (KM12 colon) |
| --- | --- | --- | --- | --- | --- | --- | --- | --- |
| COc1cc(C2=C(c3cn(C)c4ccccc34)COC2=O)cc(OC)c1OC | 22.6% | 16.7% | -59.5% (active) | 13.7% | 14.8% | 1.75% (active) | 0.901% (active) | 13.2% |
| COc1cc(/C=N/NC(=O)c2cnn3c2NC(c2ccccc2)C3)ccc1OCc1ccccc1 (configuration not stated) | 8.39% (active) | -6.73% (active) | -28.3% (active) | -1% (active) | 0.769% (active) | -15.1% (active) | 32.8% | 2.22% (active) |
| CC[C@]12C=CCN3CC[C@@]4(c5cc(NC(=O)CCC(=O)O[C@H]6CC[C@H]7[C@@H]8CCC9=CC(=O)CC[C@@H]9[C@H]8CC[C@]67C)c(OC)cc5N(C)[C@H]4[C@@](O)(C(=O)OC)[C@@H]1OC(C)=O)[C@@H]32 | 53% | 77.6% | 20.7% | 86.9% | 80% | 62.5% | 91.9% | 73.1% |
| Cc1cccc(-c2cn3ccnc3c(-c3ccc4ncn(Cc5ccccc5)c4c3)n2)c1 | 13.9% | 101% | 99.1% | 100% | 77.8% | 63.3% | 111% | 78% |
| CN(CCN(C)c1ccc(C(=N)N)cc1)c1ccc(C(=N)N)cc1 | 163% | 86% | 90.5% | 104% | 108% | 104% | 97% | 91.3% |
| NC1=NN=C(N)C1=Cc1cc2ccccc2n2nnnc12 | 88.4% | 94.7% | 108% | 98.2% | 89.9% | 104% | 108% | 105% |
| O=C(Nc1ncc(Cc2cc(Cl)ccc2Cl)s1)c1cccs1 | 44.8% | 74.6% | 4.2% (active) | 48.5% | 32.5% | 35.3% | 58.4% | 31.2% |
| C=C1C(=O)O[C@H]2[C@H]1CC/C(COC(=O)NCC(C)c1ccc(CC(C)C)cc1)=C\CC[C@@]1(C)O[C@@H]21 (some centres not stated) | -50% (active) | -42.4% (active) | -88.7% (active) | -58.7% (active) | 13.7% | -83% (active) | 59.5% | -3.31% (active) |
| O=C1c2c(c3c4cccc(F)c4[nH]c3c3ccc4ccccc4c23)C(=O)N1O | 19.6% | 52.7% | 60.7% | 31.2% | 19.4% | 16.9% | 76.3% | 25.4% |
| CN1CCN(C(=O)[C@]23CCC(C)(C)C[C@H]2C2=CC[C@@H]4[C@@]5(C)C/C(=C/c6cccnc6)C(=O)C(C)(C)[C@@H]5CC[C@@]4(C)[C@]2(C)CC3)CC1 | 34.5% | 82% | 59.1% | 44.6% | 22.9% | 20% | 66.6% | 55.1% |
| O=[N+]([O-])CC(c1ccccc1F)c1c[nH]c2ccccc12 (configuration not stated) | 59.4% | 73.8% | 3.66% (active) | 39% | 54.3% | 65.2% | 80.6% | 59.5% |
| COc1cc2c(=O)n(CCCN(C)C)c3c4cc5c(cc4ccc3c2cc1OC)OCO5 | 85.8% | 47.8% | 67.6% | 38.6% | 25.3% | 30.6% | 86.8% | 47.8% |
| COc1cc2nc(-c3ccc(C(F)(F)F)cc3)cc(OCCN3CCCCC3)c2cc1OC | 85.1% | 40.4% | 90.5% | 98.8% | 79.5% | 45.8% | 76.7% | 80.3% |
| CC1(C)CC[C@]23CC[C@]4(C)[C@H](CC[C@@H]5[C@@]6(C)CCCNC(C)(C)[C@@H]6CC[C@]54C)[C@H]2[C@H]1OC3 | 2.46% (active) | 76.4% | -80% (active) | -71.9% (active) | -25% (active) | -99.4% (active) | -55.5% (active) | -69% (active) |
| CN1CCN(CCNc2nccc(-c3c(-c4cccc(O)c4)nc4sccn34)n2)S1(=O)=O | 68.5% | 52.3% | 29.2% | 65.4% | 71.3% | 25.1% | 88% | 34.4% |
| O=S(=O)(NCCCNc1nccc(-c2c(-c3cccc(F)c3)nc3sccn23)n1)c1cccc(F)c1 | -2.25% (active) | 33.3% | 24% | 76.7% | 33.7% | 48% | 99.3% | 30% |
| O=C(Cn1c(C(=O)c2ccccc2)nc2ccccc21)c1ccc(F)cc1 | 58.7% | 60.2% | -32% (active) | 22.9% | 36.4% | 39.2% | 50.1% | 43.9% |
| COc1cc(F)c(/C=C/c2cc(/C=C/c3cc(OC)c(OC)cc3F)on2)cc1OC | 79% | 91.4% | 7.63% (active) | 80.4% | 70.6% | 60.3% | 91.9% | 54.6% |
| COc1cc(/C(C)=C(\c2ccc(Cl)cc2)c2ccc(OCCN(C)C)cc2)ccc1F | 61.2% | 76.2% | 39.6% | 49.8% | 31.7% | 46.8% | 25.1% | 44% |
| Cc1nc2sccn2c1-c1nc2sccn2c1/C=C1/C(=O)Nc2ccccc21 | 27.6% | 36% | -63.8% (active) | 9.78% (active) | 10.6% | 24.1% | 66.8% | 12.5% |
| COc1ccc(C(=O)c2cc(C)c(OC)c(C)c2)c(OC)c1OC(=O)C(Cl)Cl | 59.5% | 11.4% | -28.4% (active) | 20% | 12.4% | 1.56% (active) | 9.93% (active) | 8.08% (active) |
| c1ccc2cc(Cn3c(-c4cccc5ccccc45)[n+](Cc4ccc5ccccc5c4)c4c5ccccc5c5ccccc5c43)ccc2c1 | -70.8% (active) | -70.5% (active) | -83.7% (active) | -78.2% (active) | -64.7% (active) | -73.5% (active) | -84.7% (active) | -82.2% (active) |
| OCc1cnccc1NCCCCOc1ccc(Oc2ccccc2)cc1 | 35.4% | 62.6% | 59.9% | 49.2% | 33.2% | 31.3% | 89.6% | 64.8% |
| CN1CCC(=C(c2ccccc2)c2ccccc2)C(c2ccccc2)C1 (configuration not stated) | 93.7% | 97.1% | 102% | 92.9% | 86.7% | 71.3% | 88.7% | 97.3% |
| COc1cccc(C(=O)NNc2nc(Cl)nc(N3CCN(C(c4ccccc4)c4ccccc4)CC3)n2)c1 | 83.3% | 81.6% | 97.2% | 33.9% | 88% | 39.2% | 64% | 90.2% |
| Nc1c(C(=O)Nc2cccc3cnccc23)sc2nc3c(cc12)C(=O)CCC3 | 105% | 83.4% | 7.12% (active) | 79.4% | 53.8% | 86% | 97.4% | 71.5% |
| Fc1ccc2c(-c3cncn3CCc3ccccc3)c[nH]c2c1 | 74.4% | 105% | 93.2% | 90.8% | 86.6% | 75.7% | 102% | 97.9% |
| CN1CCN(C(=O)[C@]23CCC(C)(C)C[C@H]2C2=CC[C@@H]4[C@@]5(C)C/C(=C/c6ccncc6)C(=O)C(C)(C)[C@@H]5CC[C@@]4(C)[C@]2(C)CC3)CC1 | 37% | 80.2% | 48.2% | 33.8% | 18.1% | 16.4% | 43.8% | 45.8% |
| NS(=O)(=O)c1ccc(Cn2c(SCC(=O)N/N=C/c3ccccc3O)nc3ccccc3c2=O)cc1 | 33.3% | 56.1% | 71.7% | 60.4% | 50% | 42.7% | 50.7% | 39.2% |
